High-throughput results: PubChem, several laboratories
Only some compounds are listed: those with a hit (about 2.8% of all), similar ones and a draw of the others.
KKLEB tox: CF airway cell cytotoxicity counter-screen | AID 602141 | 0.36% of 360,000 active | KKLEB CF airway cells viability, ATPlite luminescence, overnight; stronger effect = lower value; cells stimulated with P. aeruginosa culture filtrate | activity change (cytotoxicity), % at 5 µM;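 active means corrected activity change at or below -50% at 5 µM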
MITF TRPM1 inh: MITF TRPM1 promoter inhibition in SK-MEL-5 cells | AID 488899 | inhibition, % at 12.5 µM | SK-MEL-5 TRPM1 promoter luciferase, 24 h | 0.83% of 330,000 active;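 active means mean inhibition across replicates of 60% or more, whatever share of single replicates reaches that level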
HIF-2a block: HIF-2a inhibition | 786-0 RCC cells HIF-2a reporter, luciferase luminescence, overnight | AID 624352 | inhibition, % at 18.8 µM | 0.72% of 360,000 active;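 active means inhibition of the luminescence signal of 40% or more relative to plate controls, in a single-dose primary screen at 18.75 µM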
Peg3 prom inh: Peg3 promoter activity inhibition. inhibition, % at 20 µM. 1.7% of 360,000 active. HeLa PEG-Prom luciferase reporter, luminescence, overnight;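 active means inhibition of at least 50% at 20 µM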
Beta2AR agonist: activates human beta-2 adrenergic receptor causing internalization; P07550; Am2.2-beta2AR cells, FAP receptor internalization, flow cytometry; response, % (concentration not given with the values); 0.43% of 340,000 active; AID 504454;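 active means response above a set limit, near 3 SD of response in nonfluorescent compounds, cut at about 42% in these data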
Target sequence (P07550 whole entry, looked up): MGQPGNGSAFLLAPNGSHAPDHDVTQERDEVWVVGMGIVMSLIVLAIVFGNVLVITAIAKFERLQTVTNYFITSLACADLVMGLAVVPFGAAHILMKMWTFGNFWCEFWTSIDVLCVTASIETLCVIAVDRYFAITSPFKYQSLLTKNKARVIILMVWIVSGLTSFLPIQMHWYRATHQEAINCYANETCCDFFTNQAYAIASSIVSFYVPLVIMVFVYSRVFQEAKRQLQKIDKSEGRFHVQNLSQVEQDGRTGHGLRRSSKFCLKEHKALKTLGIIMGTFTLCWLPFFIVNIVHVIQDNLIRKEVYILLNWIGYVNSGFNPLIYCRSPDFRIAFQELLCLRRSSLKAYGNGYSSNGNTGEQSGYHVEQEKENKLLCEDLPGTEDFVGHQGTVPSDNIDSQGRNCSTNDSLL
CF NFkB inh: inhibitors of cystic fibrosis induced NF-kB; KKLEB NF-kB-GFP reporter, PAF-induced, GFP fluorescence overnight; inhibition, % at 5 µM; 0.86% of 360,000 active;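 active means at least 50% inhibition at 5 µM, scaled per plate between neutral and stimulator controls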;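 further: PAF is a Pseudomonas aeruginosa culture filtrate used as stimulus; plate controls were PAF-stimulated DMSO wells for no effect and unstimulated DMSO wells for full effect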
Active calls of the source: *; i = inactive; x = no result given.

SMILES	KKLEB tox	MITF TRPM1 inh	HIF-2a block	Peg3 prom inh	Beta2AR agonist	CF NFkB inh
COc1cccc(C(O)c2nc(-c3ccc(Cl)cc3)cs2)c1 (stereo unspecified)	-6	x	-40	-28	x	-31
Cc1cc(=O)oc2cc(OCc3ccc(C(=O)OCC(=O)Nc4ccc(N(C)C)cc4)cc3)ccc12	-19	-20	-16	-56	49*	-12
Cc1ccc(-c2csc3nc(SCC(N)=O)n(Cc4ccccc4)c(=O)c23)cc1	-6	-1	7	53*	0	-8
C[C@H](O)[C@@H]1C(=O)N2CCc3ccc(-c4ccccc4)cc3[C@@H]2C[C@@H]1N(C)C(=O)c1ccco1	13	x	3	-15	x	-22
CC(C)(C)OC(=O)NCc1ccc(NC(=O)c2nc[nH]c2C(=O)NCCNC(=O)c2[nH]cnc2C(=O)Nc2ccc(CNC(=O)OC(C)(C)C)cc2)cc1	-32	2	7	84*	18	72*
O=C(Cc1ccccc1)NCC(=O)N/N=C/c1ccc([N+](=O)[O-])s1	-4	83*	6	33	2	2
CC(=O)C12OC(C)(C)OC1CC1C3CCC4=CC(=O)C=CC4(C)C3(F)C(O)CC12C (stereo unspecified)	12	-12	25	-10	15	79*
O=C1NC(=Nc2ccc(Cl)cc2)/C(=C/c2ccco2)S1	-18	0	-16	63*	11	17
O=c1[nH]c(=O)n(Cc2ccco2)c2c1C(C(F)(F)F)(C(F)(F)F)N=C(CCC1CCCCC1)N2	-19	14	18	44	5	21
CC(C)(C)CNC(=O)c1cc2c(Br)ccc(Br)c2nc1N	x	x	9	x	x	x
CCCCN(C)CCNC(=S)Nc1ccc2nc(N3CCN(CC)CC3)cc(C)c2c1	-8	6	16	63*	13	-13
CCCCN1C(=O)C(CC(=O)NCc2cccc3ccccc23)CC(C(=O)N(C(C)C)C(C)C)=C1C (stereo unspecified)	x	x	5	x	x	x
O=C(CCl)c1cc2c3c(c1)CC(=O)N3CCC2	9	44	-7	81*	12	20
O=S(=O)(Nc1ccc(O)c2ccccc12)c1cccs1	-8	58	13	21	9	86*
c1ccc(-c2cc3ccccc3[nH]2)cc1	-94*	-92	-269	-251	1	12
NC(=O)c1sc2nc3c(c(-c4cccnc4)c2c1N)CCC3	10	-8	-1	-1	-6	9
O=C(NCc1ccccc1Cl)c1ccc2nc([C@@H]3O[C@H](CO)[C@H](O)[C@H](O)[C@H]3O)[nH]c2c1	10	x	9	-9	x	-5
O=C1C=C(N2CCN(c3ccccn3)CC2)C(=O)c2c(O)ccc(O)c21	-10	92*	1	0	7	38
Oc1ccc(N=C/C=C/c2cccc(Br)c2)cc1-c1nc2ccccc2s1	-1	9	-129	67*	3	-20
CC(=O)NC(c1cc(F)c2cccnc2c1O)C1CC1 (stereo unspecified)	12	10	9	19	-4	-26
O=C1C(Cl)=C(N2CCCCCC2)C(=O)N1c1ccc(Cl)cc1	5	0	-37	1	21	2
N#CC(C#N)=C1C=CC=CN1/C(=C\c1ccccc1)C(=O)c1cccs1	-26	47	-38	12	88*	13
Oc1cccc(C(O)CNCc2ccc(OCc3ccc(Cl)cc3Cl)cc2)c1 (stereo unspecified)	-16	-13	0	93*	3	-6
O=C(NCCO)C(=O)Nc1cc2c3c(c1)CC(=O)N3CCC2	5	-7	7	20	1	-13
Nc1sc(-c2ccccc2)cc1C(=O)N1CCNCC1	x	x	-12	x	x	x
COc1cc(OC)cc(C(=O)NC(=S)Nc2cc3oc4ccccc4c3cc2OC)c1	-52*	8	6	38	1	55*
CCN1C(=O)CSc2ccc(C(=O)NC3CCCCC3)cc21	2	-7	-11	-3	-3	-2
COc1ccccc1N(C)S(=O)(=O)c1ccc(C(=O)Nc2nccs2)cc1	-50*	4	-2	10	8	-13
